An excerpt weighted towards active compounds, which were near 2.3% of everything screened.
M1 ag parental: counter-screen for M1 agonists: effect in parental CHO-K1 cells; Fluo-8 calcium fluorescence; scaled to maximal ATP response, vehicle zero; actives 0.48% (n = 360,000); activation, % at 3 µM; in the data active = activation above about 15%;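 also: untransfected CHO-K1 host cells lacking M1 receptor as counterscreen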
M1 ag: human M1 muscarinic receptor agonists, primary screen, Fluo-8 calcium fluorescence, CHO-K1 cells, HTS. activation, % at 3 µM. actives 0.33% (n = 360,000). Muscarinic acetylcholine receptor M1 (Homo sapiens), P11229. AID 588814, 2011. CHO-K1 hM1, agonist mode; 0% DMSO, 100% acetylcholine EC100;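 active = activation above the run's mean compound activation plus 3 SD, cut at about 16% in these data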;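 also: peak over basal fluorescence ratio within a 140 s kinetic read after compound addition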
Target sequence (P11229 whole entry, looked up): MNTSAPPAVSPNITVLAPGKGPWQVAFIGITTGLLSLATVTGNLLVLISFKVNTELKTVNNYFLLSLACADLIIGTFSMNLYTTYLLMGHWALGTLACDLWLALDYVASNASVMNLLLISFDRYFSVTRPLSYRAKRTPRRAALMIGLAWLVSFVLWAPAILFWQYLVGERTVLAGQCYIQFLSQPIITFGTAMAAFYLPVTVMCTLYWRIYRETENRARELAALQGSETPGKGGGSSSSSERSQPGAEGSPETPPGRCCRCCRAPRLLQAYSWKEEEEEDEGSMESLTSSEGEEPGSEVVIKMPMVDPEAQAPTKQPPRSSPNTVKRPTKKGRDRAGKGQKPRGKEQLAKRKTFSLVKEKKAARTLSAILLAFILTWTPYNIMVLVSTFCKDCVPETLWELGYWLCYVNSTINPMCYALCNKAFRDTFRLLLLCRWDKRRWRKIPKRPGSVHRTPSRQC
M1 PAM: human M1 muscarinic receptor positive allosteric modulators, primary screen, CHO-K1 cells, Fluo-8 calcium fluorescence, 1536-well; CHO-K1 hM1, ACh EC20; 0% = ACh EC20, 100% = maximal ACh; activation, % at 3 µM; Muscarinic acetylcholine receptor M1 (Homo sapiens), P11229; AID 588819, 2011; actives 0.088% (n = 360,000); in the data active = activation above about 19%, passing the limit was not always enough
CHO-K1 Ca PAM: nonselective calcium activators in parental CHO-K1 cells, primary screen, counter-screen for M1 PAM project, cell-based, Fluo-8 calcium fluorescence, full deck, 1536-well. ATP EC20; 0% at ATP EC20, 100% at ATP max. activation, % at 3 µM. actives 0.02% (n = 360,000). AID 602247, 2012;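 active = activation above the run cutoff, the mean activation of all test compounds plus 3 SD, cut at about 40% in these data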;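 also: peak over basal fluorescence ratio in a 140 s read after ATP addition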
CHRM1 antagonist: human M1 muscarinic receptor antagonists, primary screen, CHO-K1 cells, Fluo-8 calcium fluorescence, 1536-well; actives 1.3% (n = 360,000); CHO-K1 hM1, ACh EC80 antagonist; inhibition, % at 3 µM; Muscarinic acetylcholine receptor M1 (Homo sapiens), P11229;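 active = percent inhibition above its own plate's cutoff, namely the mean of that plate's compound wells plus 3 SD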;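 also: peak over basal fluorescence ratio during 140 s after agonist addition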
CHO-K1 Ca antag: counter-screen for M1 antagonists: effect in parental CHO-K1 cells; ATP-induced calcium, Fluo-8 fluorescence; inhibition, % at 3 µM; actives 0.6% (n = 360,000);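 active = inhibition above a per-plate cutoff, the plate's mean sample inhibition plus 3 SD, cut at about 24% in these data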
Of the large screens only hits and unclear results are named; the others gave an inactive call; ! = not active in a repeat.

Cc1ccc(C2NC(=O)c3ccccc3O2)cc1 (stereo not drawn)	M1 ag parental 19
CC(C)c1c(C(=O)N/N=C/c2ccc(C(F)(F)F)cc2)nnn1-c1nonc1N	M1 ag 21.0
CC(C)c1ccc(CNc2ccc3c(c2)ncn3C)cc1	CHRM1 antagonist 34.0
COc1ccc(Br)c(C(=O)N2CCCC2(C)C(=O)NCC(C)C)c1 (stereo not drawn)	CHO-K1 Ca antag 26.7
Cc1ccc(NNC(=O)C(O)(c2cccc(C(F)(F)F)c2)c2cccc(C(F)(F)F)c2)cc1	none
Cc1ccc2c(C)c(C(=O)N(Cc3ccccc3)C3CCS(=O)(=O)C3)oc2c1 (stereo not drawn)	none
CCCCCCCCS(=O)C1CCS(=O)(=O)C1 (stereo not drawn)	none
Nc1nc2c(nnn2Cc2ccc(Cl)c(Cl)c2)c(=O)[nH]1	none
COc1ccc(NC(=O)N2c3ccc(OC)cc3C(C)=CC2(C)C)cc1	CHO-K1 Ca antag 25.5
CN(C(=O)c1ccc(NC(=O)Cc2cccc(NC(=O)C3CCN(C(=O)C4CC4)CC3)c2)cc1)C1CC1	none
CC(=O)c1cccc(CN(C)CC2CCCN(CCc3ccccc3C)C2)c1 (stereo not drawn)	CHRM1 antagonist 100
CC(=O)c1cccc(NC(=O)C(C)OC(=O)c2ccc3ncsc3c2)c1 (stereo not drawn)	none
Cc1cccc(N(C(=O)CNC(=O)c2ccco2)C(C(=O)NCC2CCCO2)c2ccccc2)c1 (stereo not drawn)	CHRM1 antagonist 23
O=C(OCCCN1CCCC1)C1(c2ccccc2)CCCC1	CHRM1 antagonist 96
CCOc1ccccc1N=C1SCC(C)N1C(=O)C1CCN(c2ncnc3sc(C)c(C)c23)CC1 (stereo not drawn)	none
CC(=O)c1cccc(NC(=O)Nc2cccs2)c1	CHO-K1 Ca antag 26.0
CN(CC1CCCN(CCc2ccc(Cl)cc2)C1)C(=O)c1ccc2nc[nH]c2c1 (stereo not drawn)	CHRM1 antagonist 48.4
COc1ccc(-c2cn(CCc3c[nH]c4ccccc34)nn2)cc1	none
N#CC(c1cccc(Cl)c1)c1ccc2c(C(F)(F)F)cc(C(F)(F)F)nc2n1 (stereo not drawn)	CHO-K1 Ca antag 31.4
COc1ccccc1C(CNC(=O)c1cccc(S(=O)(=O)N2c3ccccc3CC2C)c1)N(C)C (stereo not drawn)	CHRM1 antagonist 98.6
Cc1cc(C)n2c(Nc3ccc4c(c3)OCCO4)c(CC(C)C)nc2n1	none (no result: M1 ag, M1 PAM, CHRM1 antagonist)
Cc1ccc(S(=O)(=O)N2CCN(c3ncnc4sccc34)CC2)cc1	CHRM1 antagonist 30
COc1ccc(CCNC(=O)CCCn2ncn3c(cc4occc43)c2=O)c(OC)c1	none
Cc1ccc(S(=O)(=O)N2CCCC2CNC(=O)C(=O)Nc2ccc(F)cc2F)cc1 (stereo not drawn)	none
CCCCCCOC(=O)C[N+](C)(C)CCOC1CC2CCC1(C)C2(C)C (stereo not drawn)	none
COc1ccc(NC(=O)Nc2cccc([N+](=O)[O-])c2)cc1Cl	CHO-K1 Ca antag 30
CCOC(=O)C1CCCN(C(=O)Cn2sc3nc(C)cc(C)c3c2=O)C1 (stereo not drawn)	M1 ag 22
N#Cc1ccc(OCC(=O)NNC(=S)NC2CCCCC2)cc1	none
O=C(CCCN=C1NS(=O)(=O)c2ccccc21)OCC(=O)c1ccc(F)cc1	M1 ag 22.4
O=C(c1cc(COc2ccc3ncccc3c2)on1)N1CCCC1	none
Cn1c(=O)c2c(nc(CN3CCN(CCO)CC3)n2Cc2cccc3ccccc23)n(C)c1=O	CHO-K1 Ca antag 26
O=C(NCC(c1ccco1)N1CCc2ccccc2C1)c1cccc(Br)c1 (stereo not drawn)	none
COc1cccc(OC)c1C(=O)OCC(=O)NC1CCCCCC1	none
Cc1cccc(C(=O)NCC(=O)N2CCN(c3ccc(Cl)cc3)CC2)c1	M1 ag parental 16
CCOC(=O)NNC(=O)C1CCC(C)CC1 (stereo not drawn)	M1 ag parental 19.3
COc1cc(-c2cc3nc(NCc4cccc(Cl)c4)ccn3n2)cc(OC)c1OC	none
CC(C)OCCCNc1ncnc2c1[nH]c1ccccc12	M1 ag parental 16, CHRM1 antagonist 39
Cc1ccc(NC(=O)c2ccco2)c(NC(=O)c2ccc(Cl)cc2)c1	none
Cc1ccc2c(c1)N(C(=O)CCC(=O)N1CCN(c3ccccn3)CC1)CCO2	CHRM1 antagonist 36.5
COc1ccccc1C(CNC(=O)c1ccco1)N1CCCC1 (stereo not drawn)	CHRM1 antagonist 73
CC(C)(C)OC(=O)NCCCCCNC(=O)c1[nH]cnc1C(=O)N[C@@H](CCCCNC(=O)OC(C)(C)C)C(=O)OC(C)(C)C	CHRM1 antagonist 30.0
CCn1c(C)c(C(C)=O)c(N2CCCCC2)nc1=S	none
CCCCN(C=O)c1c(CC)nc2ccc(C(=O)N(C)Cc3ccccc3)cn12	none
O=C(O)CCc1ccc(S(=O)(=O)Nc2cc(C(F)(F)F)ccc2N2CCCC2)cc1	none
COC(=O)c1ccc(CN2C(=O)NC(Cc3c[nH]c4ccccc34)C2=O)cc1 (stereo not drawn)	M1 ag parental 15
c1cc(-c2n[nH]c(-c3ccncc3)n2)ccn1	M1 ag parental 19.6
CC(=O)NC1CC2CCCC(C1)N2C(=O)Nc1ccc(Cl)cc1 (stereo not drawn)	none
COc1ccc(C(=O)c2cn[nH]c2-c2cc(Cl)ccc2O)cc1	CHO-K1 Ca antag 24.4
CC1(C)Oc2cc3oc(=O)ccc3c3c2C2C1CCC(C)(O3)C2O (stereo not drawn)	none
CCOC(=O)N1CCN(C(=O)c2cnc(Nc3ccccc3OC)c3ccccc23)CC1	CHRM1 antagonist 33
Cc1ccc(C)c(NC(=O)Nn2cnnc2)c1	none
Cc1c(-c2cc(Br)ccc2O)nc2cc3c(cc2c1C)OCO3	none
COc1cccc(S(=O)(=O)NCc2ccc(C(=O)Nc3ccc(Cl)c(Cl)c3)cc2)c1	none
COc1ccc(Nc2nc(N)nc(CSC(=S)N3CCCCC3C)n2)cc1 (stereo not drawn)	M1 ag parental 22.4
Cc1ccc2c(c1)NC(=O)C(CC(=O)NCCCN1CCCC1)O2 (stereo not drawn)	none
CCOC(=O)C1CCN(c2ncnc3c2[nH]c2cccc(OC)c23)CC1	none
CCNC(=O)C1(C)CCCN(C(=O)c2oc3ccccc3c2C)C1 (stereo not drawn)	none
COc1cc(S(=O)(=O)N(Cc2cccs2)CC2CCCO2)ccc1-n1cnnn1 (stereo not drawn)	none
Cc1cc(/C=C2\NC(=S)N(C)C2=O)ccc1N1CCCC1	M1 ag parental 75.7, M1 ag 54.8, CHRM1 antagonist 59.2, CHO-K1 Ca antag 60.0
CN(CC(=O)Nc1ccc(Cl)c(C(F)(F)F)c1)C(=O)CCCNC(=O)c1ccc(Cl)cc1	none
Cc1cc2oc(C(=O)NCc3ccccc3)cc(=O)c2cc1C	CHRM1 antagonist 81

Screening data deposited in PubChem BioAssay by The Scripps Research Institute Molecular Screening Center.
